# Assay results published in PubChem BioAssay (EPA / NIEHS).
# Where “and” joins values, the source holds several entries; their conditions need not be identical. Identical values can stand only once. Records with an inconclusive call do not appear. The source holds several records for some structures; these can differ, active in one and inactive in another. Calls of active or inactive are those of the source. How the source made its calls, unless noted: active means hit-call score of the fitted dose curve at least 0.9, where 1 is the maximum; inactive means score below 0.9.
# Columns and labels:
# [1] = read-out: Plasminogen activator inhibitor-1 (PAI1), SERPINE1 (gene 5054); assay: BSK_CASM3C_PAI1: BioMAP Diversity Plus: CASM3C Assay for Plasminogen activator inhibitor-1 (PAI1) Biomarker Activity (AID 2284284); settings: primary human coronary artery smooth muscle cells;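 further: PAI-1 protein level measured by ELISA 24 h after dosing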
# [2] = read-out: Monocyte Chemoattractant Protein-1 (MCP1), CCL2 (gene 6347); assay: BSK_hDFCGF_MCP1: BioMAP Diversity Plus: hDFCGF Assay for Monocyte Chemoattractant Protein-1 (MCP1) Biomarker Activity (AID 2284285); settings: primary human foreskin fibroblasts
# Procedure, shortened: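 Human foreskin fibroblasts (hDFCGF system) were exposed to compound and secreted MCP-1 was measured by ELISA after 24 hours. Activity was fitted relative to DMSO. Cytotoxicity was checked by SRB total-protein staining in parallel cultures.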
# [3] = read-out: Vascular cell adhesion molecule 1 (VCAM1), VCAM1 (gene 7412); assay: BSK_IMphg_VCAM1: BioMAP Diversity Plus: IMphg Assay for Vascular cell adhesion molecule 1 (VCAM1) Biomarker Activity (AID 2284286); settings: primary human endothelial cells with macrophages
# Procedure, shortened: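 Human venular endothelial cells co-cultured with macrophages; VCAM-1 quantified by ELISA 24 h after dosing, fitted in the positive direction against DMSO. Cytotoxicity was checked in parallel cultures by SRB total-protein staining (0.1% SRB after 10% TCA fixation, 560 nm).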
# [4] = read-out: Intercellular Adhesion Molecule 1 (ICAM1), ICAM1 (gene 3383); assay: BSK_hDFCGF_ICAM1: BioMAP Diversity Plus: hDFCGF Assay for Intercellular Adhesion Molecule 1 (ICAM1) Biomarker Activity (AID 2284287); settings: primary human foreskin fibroblasts
# Procedure, shortened: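 Primary human foreskin fibroblasts (hDFCGF system) dosed with chemical; ICAM-1 quantified by ELISA at 24 h relative to DMSO. Parallel SRB total-protein staining to assess overt cytotoxicity.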
# CD40, CD40 (gene 958) = assay: BSK_IMphg_CD40: BioMAP Diversity Plus: IMphg Assay for CD40 Biomarker Activity (AID 2284288); settings: primary human endothelial cells with macrophages
# Procedure, shortened: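 Venular endothelial cells co-cultured with macrophages (human primary), CD40 measured by ELISA 24 h after dosing. Positive-direction fit vs DMSO baseline; cytotoxicity tracked by SRB total-protein staining in parallel cultures.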
# [5] = read-out: TIMP metallopeptidase inhibitor 2 (TIMP2), TIMP2 (gene 7077); assay: BSK_hDFCGF_TIMP2: BioMAP Diversity Plus: hDFCGF Assay for TIMP metallopeptidase inhibitor 2 (TIMP2) Biomarker Activity (AID 2284289); settings: primary human foreskin fibroblasts
# Procedure, shortened: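 Primary human foreskin fibroblasts in the hDFCGF system, dosed for 24 h; TIMP-2 level measured by ELISA, fitted in the positive direction against DMSO; cytotoxicity checked in parallel by sulforhodamine B total protein staining.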
# [6] = read-out: Interleukin-1 alpha (IL1a), IL1A (gene 3552); assay: BSK_IMphg_IL1a: BioMAP Diversity Plus: IMphg Assay for Interleukin-1 alpha (IL1a) Biomarker Activity (AID 2284290); settings: primary human endothelial cells with macrophages
# Procedure, shortened: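 Human venular endothelial cells co-cultured with macrophages, IMphg system. IL-1α is measured by ELISA 24 h after dosing and fitted in the positive direction against DMSO. Cytotoxicity is assessed by SRB staining of parallel cultures.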
# [7] = read-out: E-selectin (Homo sapiens) (UniProt P16581); assay: BSK_IMphg_ESelectin: BioMAP Diversity Plus: IMphg Assay for Eselectin Biomarker Activity (AID 2284291); settings: primary human endothelial cells with macrophages
# Procedure, shortened: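 Human venular endothelial cell–macrophage co-culture, E-selectin measured by ELISA 24 h after chemical dosing. Signal fitted in the positive direction against DMSO as negative control and baseline.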
# [8] = BSK_IMphg_SRB: Viability Assessment in the BioMAP Diversity Plus: IMphg Assay (AID 2284292); settings: primary human endothelial cells with macrophages;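 further: measured one day after compound addition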
# Procedure, shortened: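 Human venular endothelial cells with macrophages, 24 h after chemical dosing; total protein by 0.1% SRB staining after 10% TCA fixation, read at 560 nm. Positive-direction fitting versus DMSO baseline.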
# [9] = read-out: Macrophage colony-stimulating factor (MCSF), CSF1 (gene 1435); assay: BSK_IMphg_MCSF: BioMAP Diversity Plus: IMphg Assay for Macrophage colony-stimulating factor (MCSF) Biomarker Activity (AID 2284293); settings: primary human endothelial cells with macrophages
# Procedure, shortened: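 Co-culture of human venular endothelial cells and macrophages, 24 hours of chemical exposure. M-CSF quantified by ELISA, with parallel SRB total-protein staining for cytotoxicity; activity fitted relative to DMSO.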
# [10] = read-out: Interleukin-10 (IL10), IL10 (gene 3586); assay: BSK_IMphg_IL10: BioMAP Diversity Plus: IMphg Assay for Interleukin-10 (IL10) Biomarker Activity (AID 2284294); settings: primary human endothelial cells with macrophages
# Procedure, shortened: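 Human venular endothelial cells cocultured with macrophages, dosed 24 h; IL-10 measured by ELISA, activity relative to DMSO. Cytotoxicity assessed in parallel cultures by sulforhodamine B total-protein staining.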
# [11] = BSK_IMphg_SRB.Mphg: Macrophage Viability Assessment in the BioMAP Diversity Plus: IMphg Assay (AID 2284295); settings: primary human endothelial cells with macrophages
# Procedure, shortened: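 Venular endothelial cells co-cultured with macrophages, read 24 h after dosing. Total protein measured by 0.1% SRB staining after 10% TCA fixation, absorbance at 560 nm. Fitted in positive direction against DMSO baseline.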
# [12] = read-out: Thrombomodulin, THBD (gene 7056); assay: BSK_LPS_Thrombomodulin: BioMAP Diversity Plus: LPS Assay for Thrombomodulin Biomarker Activity (AID 2284296); settings: primary human HUVEC with PBMC
# Procedure, shortened: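 Human umbilical vein endothelial cells co-cultured with PBMC and stimulated with LPS; cell-surface thrombomodulin measured by ELISA 24 hours after compound. Gain or loss versus DMSO; cytotoxicity checked by SRB staining in parallel cultures.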
# CD69, CD69 (gene 969) = assay: BSK_LPS_CD69: BioMAP Diversity Plus: LPS Assay for CD69 Biomarker Activity (AID 2284303); settings: primary human HUVEC with PBMC
# Procedure, shortened: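 Human umbilical vein endothelial cells co-cultured with PBMC under LPS stimulation, chemical exposure 24 h; cell-surface CD69 measured by ELISA and fitted in the positive direction versus DMSO.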
# TTR (gene 7276) = assay: CCTE_GLTED_hTTR_0.5uM: CCTE's human Transthyretin (hTTR) Inhibition Assay, with 0.5uM TTR, Great Lakes Toxicology and Ecology Division (GLTED) Lab (AID 2284320)
# Procedure, shortened: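 Cell-free displacement assay in which human TTR at 0.5 uM was incubated with test chemical for 2 h. Displacement of the ANSA probe was read by fluorescence at 380 nm excitation/475 nm emission. Loss of signal was fitted in the positive direction versus DMSO.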
# [13] = CCTE_Mundy_HCI_iCellGluta_NOG_NeuronCount: CCTE's Neurite Outgrowth Assay in iCellGluta cells for Neuron Count, Mundy Lab (AID 2284340; active means hit-call score of the fitted dose curve at least 0.9, where 1 is the maximum;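 further: cells fixed about 48 h after compound addition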)
# Procedure, shortened: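 Neuron count read by automated high-content imaging of Hoechst 33342 and betaIII-tubulin/Alexa Fluor-488 labelling in human iPSC glutamatergic neurons. Activity fitted relative to DMSO.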
# [14] = CCTE_Deisenroth_5AR_NBTE_donor: CCTE's 5alpha-reductase NanoBRET Target Engagement Assay […], Deisenroth Lab (AID 2284319); settings: actives raise or lower the signal
# Procedure, shortened: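 SRD5A2-NanoLuc, HEK293T, 20 h expression. Chemical 10 nM - 29.9 uM, 8 conc, duplicate; 3 h preincubation + 2 h testosterone tracer. Nano-Glo substrate plus extracellular NanoLuc inhibitor; donor lum 460 nm. DMSO baseline, bidirectional fit.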
# [15] = CCTE_Deisenroth_5AR_NBTE_acceptor: CCTE's 5alpha-reductase NanoBRET Target Engagement Assay - Autofluorescence Screen, Deisenroth Lab (AID 2284321); settings: actives raise or lower the signal;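 further: compound fluorescence in the acceptor channel under 460 nm excitation flags autofluorescence artifacts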
# Procedure, shortened: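 Using three independent plate-reader runs, nominal 100 uM chemicals were checked for intrinsic fluorescence (ex 460 nm). DMSO defined the baseline for bidirectional fitting.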
# SRD5A2 (gene 6716) = assay: CCTE_Deisenroth_5AR_NBTE_ratio: CCTE's 5alpha-reductase NanoBRET Target Engagement Assay - Ratio, Deisenroth Lab (AID 2284322); settings: actives raise or lower the signal
# Procedure, shortened: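 Reverse-transfect HEK293T with pNLF1-C-SRD5A2, express 20 h. Pre-incubate cells with chemical 3 h (8-point series, 10 nM - 29.9 uM, duplicate). Add testosterone tracer, 2 h more. Add substrate/inhibitor, read donor and acceptor emission.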
# IYD (gene 389434) = assay: CCTE_GLTED_hIYD: CCTE's human Iodotyrosine Deiodinase (xIYD) Inhibition Assay, Great Lakes Toxicology and Ecology Division (GLTED) Lab (AID 2284317; active means hit-call score of the fitted dose curve at least 0.9, where 1 is the maximum;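 further: cell-free human IYD enzyme made in baculovirus insect cells; iodide freed from monoiodotyrosine measured by cerium arsenite color change at 420 nm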)
# Procedure, shortened: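 Human IYD expressed in a baculovirus-insect cell system was incubated 3 h with monoiodotyrosine and test chemical. Released iodide, separated on Dowex columns, was quantified by the Sandell-Kolthoff reaction at 420 nm; plates were normalized to MNT and DMSO/NaOH controls.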
# Chain of E-selectin (Homo sapiens) (P16581 whole entry, looked up): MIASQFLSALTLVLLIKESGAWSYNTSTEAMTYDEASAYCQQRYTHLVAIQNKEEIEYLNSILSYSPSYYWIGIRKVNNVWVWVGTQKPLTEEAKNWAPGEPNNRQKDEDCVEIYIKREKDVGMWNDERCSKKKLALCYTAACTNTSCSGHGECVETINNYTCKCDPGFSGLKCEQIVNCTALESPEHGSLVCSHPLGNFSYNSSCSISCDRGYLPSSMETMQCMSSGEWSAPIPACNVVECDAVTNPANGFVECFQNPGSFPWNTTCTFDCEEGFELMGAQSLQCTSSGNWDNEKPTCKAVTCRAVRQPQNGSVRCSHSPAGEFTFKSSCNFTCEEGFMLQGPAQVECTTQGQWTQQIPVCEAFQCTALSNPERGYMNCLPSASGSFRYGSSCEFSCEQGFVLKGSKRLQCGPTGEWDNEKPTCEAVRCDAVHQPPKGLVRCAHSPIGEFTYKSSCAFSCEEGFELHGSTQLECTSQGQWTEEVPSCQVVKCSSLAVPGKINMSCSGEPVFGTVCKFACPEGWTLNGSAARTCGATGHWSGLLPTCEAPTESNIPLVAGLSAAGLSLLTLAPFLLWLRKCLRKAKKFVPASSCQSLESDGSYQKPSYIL
structure (smiles),measurement,setting,value
O=C(O)C(F)(F)C(F)(F)C(F)(F)OC(F)(C(F)(F)F)C(F)(F)F,outcome,[1],inactive
same,outcome,[2],inactive
same,outcome,[3],inactive
same,outcome,[4],inactive
same,outcome,"CD40, CD40 (gene 958)",inactive
same,outcome,[5],inactive
same,outcome,[6],inactive
same,outcome,[7],inactive
same,outcome,[8],inactive
same,outcome,[9],inactive
same,outcome,[10],inactive
same,outcome,[11],inactive
same,outcome,[12],inactive
same,outcome,"CD69, CD69 (gene 969)",inactive
same,AC50,TTR (gene 7276),0.321 µM (active)
same,outcome,[13],inactive
O=C1C=CC(=O)N1c1ccccc1,AC50,[14],50 µM (active)
same,AC50,[15],50 µM (active)
same,AC50,SRD5A2 (gene 6716),22.3 µM (active)
O=S(=O)(OCC(F)(F)F)C(F)(F)C(F)(F)C(F)(F)C(F)(F)F,outcome,[1],inactive
same,outcome,[2],inactive
same,outcome,[3],inactive
same,outcome,[4],inactive
same,outcome,"CD40, CD40 (gene 958)",inactive
same,outcome,[5],inactive
same,outcome,[6],inactive
same,outcome,[7],inactive
same,outcome,[8],inactive
same,outcome,[9],inactive
same,outcome,[10],inactive
same,outcome,[11],inactive
same,outcome,[12],inactive
same,AC50,"CD69, CD69 (gene 969)",30 µM (active) and 890 nM (active)
same,AC50,TTR (gene 7276),1.4 µM (active)
C=C(C)C(=O)OCC(F)(F)C(F)(F)C(F)(F)C(F)F,outcome,[1],inactive
same,outcome,[2],inactive
same,outcome,[3],inactive
same,outcome,[4],inactive
same,outcome,"CD40, CD40 (gene 958)",inactive
same,outcome,[5],inactive
same,outcome,[6],inactive
same,outcome,[7],inactive
same,outcome,[8],inactive
same,outcome,[9],inactive
same,outcome,[10],inactive
same,outcome,[11],inactive
same,outcome,[12],inactive
same,outcome,"CD69, CD69 (gene 969)",inactive
same,AC50,TTR (gene 7276),19 µM (active)
CCCCCCCCCCCCC[N+](C)(C)Cc1ccccc1,AC50,IYD (gene 389434),70.8 µM (active)
same,AC50,[14],18.2 µM (active)
same,AC50,[15],17.2 µM (active)
same,AC50,SRD5A2 (gene 6716),68.9 µM (active)
CCN=c1cc2oc3cc(NCC)c(C)cc3c(-c3ccccc3C(=O)OCC)c-2cc1C,AC50,[14],10 µM (active)
same,AC50,[15],0.603 µM (active)
same,AC50,SRD5A2 (gene 6716),6.06 µM (active)
OCC(O)CC(F)(F)C(F)(F)C(F)(F)C(F)(F)F (stereo unspecified),outcome,[1],inactive
same,outcome,[2],inactive
same,outcome,[3],inactive
same,outcome,[4],inactive
same,outcome,"CD40, CD40 (gene 958)",inactive
same,outcome,[5],inactive
same,outcome,[6],inactive
same,outcome,[7],inactive
same,outcome,[8],inactive
same,outcome,[9],inactive
same,outcome,[10],inactive
same,outcome,[11],inactive
same,outcome,[12],inactive
same,AC50,"CD69, CD69 (gene 969)",220 nM (active)
same,outcome,"CD69, CD69 (gene 969)",inactive
O=S(=O)(O)CCC(F)(F)C(F)(F)C(F)(F)C(F)(F)F,outcome,[1],inactive
same,outcome,[2],inactive
same,outcome,[3],inactive
same,outcome,[4],inactive
same,outcome,"CD40, CD40 (gene 958)",inactive
same,outcome,[5],inactive
same,outcome,[6],inactive
same,outcome,[7],inactive
same,outcome,[8],inactive
same,outcome,[9],inactive
same,outcome,[10],inactive
same,outcome,[11],inactive
same,outcome,[12],inactive
same,outcome,"CD69, CD69 (gene 969)",inactive
same,AC50,TTR (gene 7276),2.1 µM (active)
OCCCC(F)(F)C(F)(F)C(F)(F)C(F)(F)C(F)(F)C(F)(F)C(F)(F)C(F)(F)F,AC50,[1],48.3 µM (active) and 45.4 µM (active)
same,AC50,[2],7.74 µM (active) and 7.47 µM (active)
same,AC50,[3],18 µM (active) and 17.8 µM (active)
same,AC50,[4],15.3 µM (active) and 9.92 µM (active)
same,AC50,"CD40, CD40 (gene 958)",10.1 µM (active) and 10.9 µM (active)
same,AC50,[5],19 µM (active) and 14.6 µM (active)
same,AC50,[6],47.7 µM (active) and 51 µM (active)
same,AC50,[7],14.3 µM (active) and 11.4 µM (active)
same,AC50,[8],47.2 µM (active) and 31 µM (active)
same,AC50,[9],44.4 µM (active) and 42.1 µM (active)
same,AC50,[10],40.8 µM (active) and 32.2 µM (active)
same,AC50,[11],16.7 µM (active) and 30 µM (active)
same,AC50,[12],52.8 µM (active) and 52.3 µM (active)
same,AC50,"CD69, CD69 (gene 969)",22.1 µM (active) and 43.1 µM (active)
same,outcome,[13],inactive
